Laboratory results reported in PubChem BioAssay (EPA / NIEHS).
Inconclusive results are not listed. Calls of active or inactive are those of the source. How the source made its calls, unless noted: active means hit-call score of the fitted dose curve at least 0.9, where 1 is the maximum; inactive means score below 0.9.

Assays:
[1] = CCTE_Mundy_HCI_Cortical_NOG_NeuronCount: CCTE's Neurite Outgrowth Assay in rat cortical cells for Neuron Count, Mundy Lab (AID 2284236; active means hit-call score of the fitted dose curve at least 0.9, where 1 is the maximum;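 further: neurons counted by imaging betaIII-tubulin and Hoechst stained cortical cells; cells exposed to compound for about 48 hours before fixation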)
Summary of the method: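 Read-out: neuron number by high-content imaging of betaIII-tubulin (Alexa Fluor-488) and Hoechst-labelled rat primary cortical cells.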

[2] = CCTE_Mundy_HCI_Cortical_NOG_BPCount: CCTE's Neurite Outgrowth Assay in rat cortical cells for Branch Point Count, Mundy Lab (AID 2284237);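 further: branch points counted about two days after chemical exposure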
Summary of the method: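 Measured 50.33 h after dosing, this morphology endpoint uses rat primary cortical cultures labelled for betaIII-tubulin. Branch points are quantified by high-content imaging, with DMSO as negative control and baseline.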

[3] = read-out: Collagen I, COL1A1 (gene 1277); assay: BSK_MyoF_CollagenI: BioMAP Diversity Plus: MyoF Assay for Collagen I Biomarker Activity (AID 2284238); conditions: primary human lung fibroblasts
Summary of the method: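 Lung fibroblasts (human primary) dosed, 24 h; Collagen I by ELISA; positive-direction fit vs DMSO control. Parallel SRB total-protein staining (0.1% SRB, 10% TCA fixation, 560 nm) flags overt cytotoxicity.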

[4] = read-out: Collagen III, COL3A1 (gene 1281); assay: BSK_MyoF_CollagenIII: BioMAP Diversity Plus: MyoF Assay for Collagen III Biomarker Activity (AID 2284239); conditions: primary human lung fibroblasts
Summary of the method: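 ELISA read-out of collagen III from human lung fibroblasts after 24 h of chemical treatment. The DMSO control served as negative control and baseline, with values fitted in the positive direction.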

[5] = CCTE_Mundy_HCI_hNP1_Casp3_7: CCTE's Caspase-Glo 3/7 Assay in human neuroprogenitor cells for Apoptosis, Mundy Lab (AID 2284240)
Summary of the method: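 Luminescent caspase-3/7 readout, 26.5 h post-dose, in human neural progenitor cells from WA09 embryonic stem cells. Cells grew 40–44 h at 37 °C, 5% CO2 before chemical addition. Activity analysed as signal increase over DMSO baseline.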

[6] = CCTE_Mundy_HCI_hNP1_CellTiter: CCTE's Cell Titer-Glo 2 Assay in human neuroprogenitor cells for Viability, Mundy Lab (AID 2284241; active means hit-call score of the fitted dose curve at least 0.9, where 1 is the maximum;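 on AC50: a hit is a drop in ATP luminescence versus DMSO meaning reduced viability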)
Summary of the method: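 Viability read as luminescent ATP content (CellTiter-Glo, 30 min room temperature) twenty-four hours after dosing, relative to DMSO. Cells: WA09-derived hNP1 neuroprogenitors on poly-L-ornithine/laminin, plated 40 to 44 hours before chemical.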

[7] = CCTE_Mundy_HCI_Cortical_Synap_Neur_Matur_NeuronCount: CCTE's Synaptogenesis and Neurite Maturation Assay in rat cortical cells for Neuron Count, Mundy Lab (AID 2284242; active means hit-call score of the fitted dose curve at least 0.9, where 1 is the maximum;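 further: neuron number from Hoechst nuclei and MAP2 staining by high-content imaging; hits reduce neuron count versus DMSO baseline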)
Summary of the method: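 Cortical cells from rat are plated, treated with AraC at DIV 5, and exposed to test chemicals with a media change at DIV 7. At DIV 12 they are fixed and immunostained (MAP2, synaptophysin), and imaged neuron counts are compared against DMSO controls.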

[8] = read-out: Interleukin 17F (IL17F), IL17F (gene 112744); assay: BSK_BT_xIL17F: BioMAP Diversity Plus: BT Assay for Interleukin 17F (IL17F) Biomarker Activity (AID 2284243); conditions: primary human B cells with PBMC
Summary of the method: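 Compound was added to co-cultures of human B cells and PBMC. After 24 hours, IL-17F released into the medium was measured with LumineX xMAP technology. Responses were then fitted upward relative to DMSO.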

[9] = read-out: Interleukin 2 (IL2), IL2 (gene 3558); assay: BSK_BT_xIL2: BioMAP Diversity Plus: BT Assay for Interleukin 2 (IL2) Biomarker Activity (AID 2284245); conditions: primary human B cells with PBMC
Summary of the method: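 The BT system combines human B cells with peripheral blood mononuclear cells. Twenty-four hours after chemical dosing, secreted IL-2 was measured with xMAP bead technology, and responses were analyzed as increases over DMSO controls.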

[10] = read-out: Basic fibroblast growth factor (bFGF), FGF2 (gene 2247); assay: BSK_MyoF_bFGF: BioMAP Diversity Plus: MyoF Assay for Basic fibroblast growth factor (bFGF) Biomarker Activity (AID 2284246); conditions: primary human lung fibroblasts
Summary of the method: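 Chemicals are added to human lung fibroblast cultures and incubated 24 h. bFGF is then measured by ELISA, while parallel cultures receive SRB staining for total protein as a cytotoxicity check. Data are fitted upward against DMSO.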

[11] = read-out: Collagen IV, COL4A1 (gene 1282); assay: BSK_MyoF_CollagenIV: BioMAP Diversity Plus: MyoF Assay for Collagen IV Biomarker Activity (AID 2284247); conditions: primary human lung fibroblasts
Summary of the method: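 Human lung fibroblast system, 24 h chemical exposure. Endpoint: Collagen IV by ELISA, upward fit vs DMSO.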

[12] = read-out: Plasminogen activator inhibitor-1 (PAI1), SERPINE1 (gene 5054); assay: BSK_MyoF_PAI1: BioMAP Diversity Plus: MyoF Assay for Plasminogen activator inhibitor-1 (PAI1) Biomarker Activity (AID 2284256); conditions: primary human lung fibroblasts
Summary of the method: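 Primary human lung fibroblasts are dosed and incubated 24 h. PAI-1 is then measured by ELISA, while parallel cultures undergo SRB staining for overt cytotoxicity. Increases over DMSO define activity.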

[13] = read-out: Interleukin-8 (IL8), CXCL8 (gene 3576); assay: BSK_MyoF_IL8: BioMAP Diversity Plus: MyoF Assay for Interleukin-8 (IL8) Biomarker Activity (AID 2284261); conditions: primary human lung fibroblasts
Summary of the method: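 IL-8 levels were measured by ELISA in human lung fibroblasts harvested 24 h after compound addition. Responses were analysed as gain of signal over the DMSO baseline.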

Decorin, DCN (gene 1634) = assay: BSK_MyoF_Decorin: BioMAP Diversity Plus: MyoF Assay for Decorin Biomarker Activity (AID 2284265); conditions: primary human lung fibroblasts
Summary of the method: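 Compound is added to lung fibroblast cultures; cells incubate 24 h; decorin is then measured by ELISA; the response is analysed upward against DMSO controls.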

[14] = read-out: Actin alpha 1 (ACTA1), ACTA1 (gene 58); assay: BSK_MyoF_ACTA1: BioMAP Diversity Plus: MyoF Assay for Actin alpha 1 (ACTA1) Biomarker Activity (AID 2284244); conditions: primary human lung fibroblasts
Summary of the method: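 Cells were exposed to chemical for 24 h before a-SMA levels were quantified by ELISA in human lung fibroblasts. Increases were fitted against DMSO as negative control; parallel SRB staining (0.1% after 10% TCA fixation, 560 nm) assessed cytotoxicity.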

Measured: AC50

OC(Cc1ccccc1Cl)(Cn1[nH]cnc1=S)C1(Cl)CC1 (configuration not stated)
active: [2] 50 µM | [3] 31.4 µM | [4] 30.5 µM | [5] 91 µM | [7] 83.8 µM | [12] 34.5 µM | [13] 12.3 µM
inactive: [1] | [6] | [8] | [9] | [10] | [11] | Decorin, DCN (gene 1634)

O=S(=O)(c1ccc(Cl)cc1)c1cc(Cl)c(Cl)cc1Cl
active: [8] 25.1 µM | [9] 20 µM
inactive: [3] | [4] | [10] | [11] | [12] | [13] | Decorin, DCN (gene 1634)

Cc1cc(Cl)ccc1N
not listed: [1] | [2] | [5] | [6] | [7]
inactive: all other assays above

Oc1cccc(-c2ccccc2)c1
inactive: [8] | [9] | [10] | [11] | [12] | [13] | Decorin, DCN (gene 1634)
active: [3] 20 µM | [4] 31.3 µM

Cc1ccc2nc3sc(=O)sc3nc2c1
inactive: [3] | [4] | [8] | [9] | [10] | [11] | [12]
active: [13] 3.31 µM | Decorin, DCN (gene 1634) 5 µM

Oc1ccc(Cc2ccc(O)cc2)cc1
not listed: [1] | [2] | [5] | [6] | [7] | [14]
inactive: all other assays above

Cc1ccccc1OP(=O)(Oc1ccccc1C)Oc1ccccc1C
active: [1] 24.1 µM | [2] 18 µM | [3] 9.92 µM | [4] 10 µM | [5] 10.8 µM | [6] 18.3 µM | [7] 2.83 µM | [8] 27.3 µM | [9] 20 µM | [10] 33.3 µM | [11] 20 µM | [12] 11.9 µM | [13] 5.42 µM | Decorin, DCN (gene 1634) 20 µM

[Cl][Sn]([c]1ccccc1)([c]1ccccc1)[c]1ccccc1
active: [3] 0.0894 µM | [4] 0.402 µM | [8] 0.302 µM | [14] 0.102 µM | [9] 0.395 µM | [10] 0.324 µM | [11] 0.286 µM | [12] 0.169 µM | Decorin, DCN (gene 1634) 0.167 µM
inactive: [13]

O=S(=O)(C(Cl)(Cl)Cl)C(Cl)(Cl)Cl
inactive: [13]
active: [3] 3.07 µM | [4] 4.1 µM | [8] 3.03 µM | [9] 4.48 µM | [10] 3.71 µM | [11] 2.53 µM | [12] 3.03 µM | Decorin, DCN (gene 1634) 3.37 µM

Cc1ccccc1OP(=O)(Oc1ccccc1)Oc1ccccc1
inactive: [8] | [9] | [10] | [11]
active: [3] 36.9 µM | [4] 28.2 µM | [14] 20 µM | [12] 13.5 µM | [13] 0.731 µM | Decorin, DCN (gene 1634) 2.3 µM

NC(=O)c1ccc(N)nc1
active: [2] 11.4 µM | [7] 7.58 µM
inactive: [1] | [5] | [6]

CCOCn1c(-c2ccc(Cl)cc2)c(C#N)c(Br)c1C(F)(F)F
active: [1] 58 µM | [2] 18.6 µM | [5] 10.5 µM | [6] 13.5 µM | [7] 12.1 µM

COCC(=O)N(c1c(C)cccc1C)[C@H](C)C(=O)OC
not listed: [1] | [2] | [5] | [6] | [7] | [14]
inactive: all other assays above

CC(C=O)Cc1ccc2c(c1)OCO2 (configuration not stated)
not listed: [1] | [2] | [5] | [6] | [7]
inactive: all other assays above
